In PubChem BioAssay (NCATS) one finds Potency and viability data, which are given here for eight molecules.

The target in experiment [1] is Aldehyde dehydrogenase, mitochondrial (Homo sapiens) (UniProt P05091). The experiment in a line: qHTS for Inhibitors of the Aldehyde Dehydrogenase Family (ALDH2) Validation screens (AID 2061302; active = well fitted inhibition curve with a large enough effect; title and protocol of this record describe different tests; note: potency is the fitted concentration of half-maximal effect). Particulars: ALDH inhibition qHTS; series mostly up to 42.6 µM. On the technique in general: In qHTS, concentration-response curves come from the screen itself.
For experiment [2], the target named is Retinaldehyde dehydrogenase 3 (Homo sapiens) (UniProt P47895). In words: qHTS for Inhibitors of the Aldehyde Dehydrogenase Family (ALDH1A3) Validation screen (AID 2061312). Note: % is set by controls: 0 for no effect and ±100 for the full control effect; nearly all actives have a fitted effect of over 45% in size. The note with it: ALDH1A3 enzyme inhibition qHTS validation, fluorescence; series mostly up to 84.7 µM.
Experiment [3] deals with Aldehyde dehydrogenase, mitochondrial (Homo sapiens) (UniProt P05091). The experiment in a line: qHTS for Inhibitors of the Aldehyde Dehydrogenase Family (ALDH2) Primary screen (AID 2061308). Note: nearly all actives have a fitted effect of over 55% in size. Note: potency is the fitted concentration of half-maximal effect. The note with it: ALDH2 enzyme inhibition qHTS, 1536-well; series mostly up to 56 µM.
Experiment [4] has as its target Retinaldehyde dehydrogenase 3 (Homo sapiens) (UniProt P47895). In words: qHTS for Inhibitors of the Aldehyde Dehydrogenase Family (ALDH1A3) Primary screen (AID 2061315).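 Note: plate controls were DMSO vehicle for no effect and reference inhibitor for full effect.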 Particulars: ALDH inhibition qHTS; series mostly up to 56 µM.
Experiment [5] in a line: BET inhibitor-based combinations targeting novel dependencies in MECOM-rearranged (r) AML: UCSD-AML1 cell line (AID 2202235). Note: nearly all actives have a fitted effect of over 40% in size. Note: potency is the fitted concentration of half-maximal effect. The note with it: UCSD-AML1 AML cells viability, CellTiter-Glo, 48 h; series mostly up to 46 µM. The gist of the method: (§1)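 Cells at 500/well were exposed for 48 hr to MIPE v5.0 drugs as 11-point dose curves. Viability was read by CellTiter-Glo luminescence and normalized to DMSO and empty-well controls. Activity was expressed as AUC and per-cell-line Z-AUC.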

Experiment [6] can be described thus: BET inhibitor-based combinations targeting novel dependencies in MECOM-rearranged (r) AML: AML-194 cell line (AID 2202237;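 note: plate controls were vehicle wells for no effect and wells without cells for full effect; nearly all actives have a fitted effect of over 40% in size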). The note with it: AML-194 (MECOM-r AML) viability, CellTiter-Glo, 48 h; series mostly up to 46 µM. A digest of the protocol: (§2)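 AML cell lines seeded at 500 cells/well, treated with 11-point dose curves for 48 h. Viability by CellTiter-Glo luminescence, normalised to DMSO and empty wells; activity expressed as AUC and per-cell-line Z-transformed AUC.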
(In general: ATP-based viability assays read luminescence as a measure of living cells.)

The target in experiment [7] is Aldehyde dehydrogenase, mitochondrial (Homo sapiens) (UniProt P05091). In words: qHTS for Inhibitors of the Aldehyde Dehydrogenase Family (ALDH2) Confirmatory screens (AID 2061303; active = well fitted inhibition curve with a large enough effect; title and protocol of this record describe different tests; note: potency is the fitted concentration of half-maximal effect; nearly all actives have a fitted effect of over 45% in size). The note with it: ALDH inhibition qHTS; series mostly up to 45.4 µM.
A short description of experiment [8]: qHTS for Inhibitors of the Aldehyde Dehydrogenase Family (ALDH1A2, ALDH1A3, ALDH2, ALDH3A1) (AID 2061307). Note: test system not described further here; potency is the fitted concentration of half-maximal effect; nearly all actives have a fitted effect of over 50% in size. Particulars: ALDH inhibition qHTS; series mostly up to 50.3 µM.
Experiment [9] has as its target Retinal dehydrogenase 2 (Homo sapiens) (UniProt O94788). In words: qHTS for Inhibitors of the Aldehyde Dehydrogenase Family (ALDH1A2) Confirmation screens (AID 2061314). Note: nearly all actives have a fitted effect of over 65% in size. Note: potency is the fitted concentration of half-maximal effect. The note with it: ALDH1A2 enzyme inhibition qHTS confirmation; series mostly up to 45.9 µM.
The target in experiment [10] is Aldehyde dehydrogenase 1A1 (Homo sapiens) (UniProt P00352). In words: qHTS for Inhibitors of the Aldehyde Dehydrogenase Family (ALDH1A1) Confirmatory screens (AID 2061316). Note: potency is the fitted concentration of half-maximal effect; nearly all actives have a fitted effect of over 65% in size. Particulars: ALDH inhibition qHTS; series mostly up to 47.3 µM.
Experiment [11] addresses Retinaldehyde dehydrogenase 3 (Homo sapiens) (UniProt P47895). In words: qHTS for Inhibitors of the Aldehyde Dehydrogenase Family (ALDH1A3) Confirmatory screens (AID 2061311). Note: potency is the fitted concentration of half-maximal effect; nearly all actives have a fitted effect of over 60% in size. Particulars: ALDH inhibition qHTS; series mostly up to 46 µM.
A short description of experiment [12]: BET inhibitor-based combinations targeting novel dependencies in MECOM-rearranged (r) AML: SET-2 cell line (AID 2202231).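 For viability: plate controls were DMSO treated cells for no effect and wells without cells for full effect.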 Note: nearly all actives have a fitted effect of over 35% in size. Note: potency is the fitted concentration of half-maximal effect. Particulars: SET-2 AML cells viability, CellTiter-Glo luminescence, 48 h; viability: stronger effect = lower value, concentration not given here. The gist of the method:
as §2

A short description of experiment [13]: BET inhibitor-based combinations targeting novel dependencies in MECOM-rearranged (r) AML: OCI-AML3 cell line (AID 2202232). Note: nearly all actives have a fitted effect of over 35% in size. Note: potency is the fitted concentration of half-maximal effect. Particulars: CellTiter-Glo luminescence, 48 h; Potency: OCI-AML3 viability; series mostly up to 46 µM. A digest of the protocol:
as §2

Experiment [14] is described as follows: BET inhibitor-based combinations targeting novel dependencies in MECOM-rearranged (r) AML: MV-4-11 cell line (AID 2202233).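 Note: plate controls were DMSO for no effect and blank wells for full effect; nearly all actives have a fitted effect of over 45% in size.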 Particulars: MV-4-11 AML viability, CellTiter-Glo luminescence, 48 h; series mostly up to 46 µM. The gist of the method:
as §1

Experiment [15] can be described thus: BET inhibitor-based combinations targeting novel dependencies in MECOM-rearranged (r) AML: HNT-34 cell line (AID 2202234). Note: nearly all actives have a fitted effect of over 35% in size. Note: potency is the fitted concentration of half-maximal effect. Particulars: HNT-34 AML viability, CellTiter-Glo luminescence, 48 h; series mostly up to 46 µM. A digest of the protocol: as §1
Experiment [16] is described as follows: BET inhibitor-based combinations targeting novel dependencies in MECOM-rearranged (r) AML: AML-191 cell line (AID 2202236;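 note: plate controls were vehicle wells for no effect and wells without cells for full effect; nearly all actives have a fitted effect of over 35% in size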). The note with it: AML-191 viability, CellTiter-Glo luminescence, 48 h; series mostly up to 46 µM. The gist of the method: as §2

SMILES strings stand for the structures. Results filed as inconclusive are left out. Values without a mark were called inactive. The source made the active and inactive calls. Unless noted, calls come from the whole dose curve; as a rule, active = well fitted curve in the direction sought with a large enough effect; inconclusive = small, poorly fitted or top-dose-only effect, or another doubt; inactive = no such curve, though single readings can be large; an effect the other way counts as inactive or inconclusive.

Consider `Nc1ccn([C@@H]2O[C@H](CO)[C@@H](O)[C@@H]2O)c(=O)n1`, for which the Potency entry in [1] and in experiment [2] was “inactive” in each case.
With `Cc1ccc(-c2cc(C(F)(F)F)nn2-c2ccc(S(N)(=O)=O)cc2)cc1`, the Potency result in [1], in experiment [3], in experiment [2], in [4], in experiment [5] and in [6] was “inactive” throughout.
For the molecule `CC(C)(C)OC(=O)N1CCN(c2cccc(NCc3ccc(-c4ccc(C#N)cc4)o3)c2)CC1`, the Potency in [1] is 1780 nM (active); in [7], 1120 nM (active); in experiment [8] it was 1.59 µM (active); in experiment [3], 282 nM (active); in experiment [10], 7.12 µM (active). In addition, in [9], the Potency result was “inactive”.
For `CC(N)=O`, the Potency entry in experiment [1] and in experiment [2] was “inactive” throughout.
On to `CC(C)(C)OC(=O)N1CCN(c2cnc(NCc3ccc(-c4ccc(C#N)cc4)o3)cn2)CC1`, for which the Potency in experiment [1] was 316 nM (active); in [7] it was 355 nM (active); in [8], 3.18 µM (active); in experiment [11], 11.3 µM (active); in [9], 1.79 µM (active); in experiment [10], 4.49 µM (active). In addition, the Potency result in experiment [4] was “inactive”.
As for `N#Cc1ccc(-c2ccc(CNc3ccc(N4CCC(C#N)CC4)cc3)o2)cc1`, the Potency in experiment [1] was 631 nM (active); in [7], 100 nM (active); in [8], 1.27 µM (active); in experiment [3], 100 nM (active); in experiment [11] it was 7.94 µM (active); in experiment [10], 5.04 µM (active). For the same molecule, the Potency entry in experiment [4] is “inactive”.
A word on the viability: it is a read-out of living cells in per cent, often relative to untreated cells. As for `COc1ccc2cc([C@H](C)C(=O)O)ccc2c1`, the Potency entry in experiment [1], in [3], in experiment [2], in [4], in [13] and in [14] was “inactive” in each case. Also, the Potency entry in experiment [15], in experiment [16] and in experiment [6] was “inactive” in each case. In addition, in [12], the viability was 116%.
Turning to `CC(C)c1c(C(=O)Nc2ccccc2)c(-c2ccccc2)c(-c2ccc(F)cc2)n1CC[C@@H](O)C[C@@H](O)CC(=O)O`, the Potency entry in experiment [1], in experiment [3], in experiment [2] and in experiment [4] was “inactive” throughout. The Potency in experiment [12] is 7.23 µM (active); in experiment [13], 3.23 µM (active); in experiment [15] it was 10.2 µM (active); in experiment [5], 7.23 µM (active).
